SMILES strings stand for the structures. Among all 65,000 compounds or so, about 65 (0.1%) showed an effect of 50% or more. Only a selection was taken, and strong results are over-represented in it overall.

This is an account of results in ChEMBL document CHEMBL3988442, “University of Dundee, Small-Polar-MMV Screening Library” (2021).

For the experiment, the target named is Tryptophan--tRNA ligase (Mycobacterium tuberculosis (strain ATCC 25618 / H37Rv)) (UniProt P9WFT3). As to the kind of experiment: Biochemical assay for Mt-TrpRS. In kind it is functional. More on the design: scale not given: direction of the effect not stated beside the values. As to conditions: 10 µM.
Sequence of Tryptophan--tRNA ligase (Mycobacterium tuberculosis (strain ATCC 25618 / H37Rv)) (P9WFT3 whole entry): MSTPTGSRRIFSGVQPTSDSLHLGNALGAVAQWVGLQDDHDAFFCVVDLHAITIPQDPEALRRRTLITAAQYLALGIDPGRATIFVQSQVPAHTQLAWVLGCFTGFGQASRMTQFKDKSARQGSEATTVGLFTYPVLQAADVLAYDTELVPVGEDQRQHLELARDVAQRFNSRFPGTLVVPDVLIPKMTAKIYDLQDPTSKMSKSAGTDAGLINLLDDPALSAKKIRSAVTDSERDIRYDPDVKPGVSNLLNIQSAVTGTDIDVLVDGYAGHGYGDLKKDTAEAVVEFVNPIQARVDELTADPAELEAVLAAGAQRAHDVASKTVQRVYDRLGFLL
With `CCc1nnc(CN2CCCC2Cn2cc(C)cn2)o1` (centres undefined), the Percent Effect stood at 9.78%.

As for `CN(CC(=O)Nc1cccnc1)C1CCCN(c2cccnn2)C1` (centres undefined), the Percent Effect came to 57.9%.

Turning to `COCCc1noc(CN(C)C2CCCN(c3cccnn3)C2)n1` (centres undefined), the Percent Effect stood at 67.5%. Then `COCC(=O)NCc1ccc(-c2ncncc2C(=O)N(C)C)cc1`, with -3.46%; and `CCc1cnc(N2C[C@H]3C[C@H](C(=O)NCC(C)C)[C@@H](C2)O3)nc1`, with 1.95%. Consider `COc1ccc(C(=O)N2CCO[C@H]3[C@@H](OCC4CC4)CC[C@@H]32)cc1F`, for which the Percent Effect is -0.755%. Under `CNC(=O)[C@@]12CCO[C@@H]1CCN(Cc1cccc(C)c1)C2` stands -2.81%; under `CCN1CCO[C@@H]2CN(C(=O)COC3CCCC3)C[C@@H]2C1`, 14.7%; under `O=C(NCC1CC1)[C@@H]1CCO[C@@H]2CCN(Cc3ccco3)C[C@H]21`, 9.55%. Under `CS(=O)(=O)NC[C@@H]1OC[C@H]2CN(C(=O)c3ccccc3)CC[C@H]21` stands -2.6%. Then `CC(=O)N1CCC(C(=O)N2CCC2c2nc(-c3ccc(C)s3)no2)CC1` (centres undefined), with 56.7%; and `CCC(O)CN1CCN(C(=O)c2cc3ccccc3n2CC)CC1` (centres undefined), with 84.1%; and `O=C(c1ccnnc1)N1C[C@H](OCC2CCOCC2)[C@H]2OCCC[C@H]21`, with -0.419%. For the compound `O=C(NCC1=CCCCC1)C(c1cccnc1)N1CCCC1` (centres undefined), the Percent Effect was 51%. Under `O=C(NCC1=CCCCC1)C(c1cccnc1)N1CCOCC1` (centres undefined) stands -0.187%; under `O=C(C1CCC1)N1C[C@H]2CNC[C@H]2C1`, 9.01%.

As to `c1cnnc(N2CCCC(NCc3nc(-c4ccco4)no3)C2)c1` (centres undefined), the Percent Effect was 90.8%. Then `Cn1ccnc1CN1C(=O)CO[C@H]2CN(Cc3ccc(F)c(F)c3)C[C@H]21`, with 2.2%.

`CN1C(=O)CC(C(=O)O)C12CCN(Cc1ccc(Cl)c(Cl)c1)CC2` (centres undefined): the Percent Effect was -7.74%.

As for `CCc1noc(C)c1C(=O)N1CCCC1Cn1nc(C)cc1C` (centres undefined), the Percent Effect amounted to 1.85%. Under `CNC(=O)[C@@H]1COC[C@H]2CN(C(=O)c3cccc(OC)c3)C[C@H]21` stands 1.06%; under `Cc1ccc(-c2nc(CN3CCCC3Cn3cncn3)co2)cc1` (centres undefined), -4.8%. For the compound `O=C(COc1cccc(Cl)c1)N1CCOCC1c1ncon1` (centres undefined), the Percent Effect is 60.2%. As to `CNC(=O)c1nc(CN2CCOC(CCCC(C)C)C2)no1` (centres undefined), the Percent Effect is 0.819%. Take `CN1CCc2nc(C3CCCN(S(=O)(=O)N4CCCC4)C3)ncc2C1` (centres undefined): the Percent Effect is -5.94%. Take `COc1cccc(S(=O)(=O)NC(=O)C2CC(c3ccccc3)=NO2)c1` (centres undefined): the Percent Effect is 0.405%. Turning to `CC(=O)N1CCN(C(=O)c2cc(C(C)C)no2)[C@H]2CS(=O)(=O)C[C@H]21`, the Percent Effect was found to be -1.55%. Then `Cc1cccc(NCc2nc(C)ccc2O)c1`, with 52.2%; and `c1cnc(-c2nc(CN3CCn4c(nnc4C4CC4)C3)cs2)nc1`, with -3.46%; and `O=C(N[C@@H]1CN(C2CCCC2)C[C@@H]2CCCO[C@@H]21)c1cnccn1`, with -1.79%. `c1ccc(O[C@@H]2CC[C@H]3[C@H]2OCCN3Cc2ccsc2)nc1`: the Percent Effect is 8.46%. For the compound `COCCN1CCC(NCc2ccc(F)cc2F)C1` (centres undefined), the Percent Effect was found to be 83.4%. Then `Cn1nc(C#N)c2c1CN(C(=O)c1ccnnc1)CCC2`, with 4.65%; and `Cc1nn(C)c(C)c1C1CCCN1C(=O)c1ccc(Cl)o1` (centres undefined), with 0%.

As to `CCS(=O)(=O)N1C[C@@H](OCc2ccccn2)[C@@H]2OCCC[C@@H]21`, the Percent Effect was 4.01%. For the compound `COc1ccc2nnc(CCCC(=O)NCc3cccn3C)n2n1`, the Percent Effect is 1.21%. Regarding `CCCC(=O)N(C)C(c1cccc(F)c1)c1ccccn1` (centres undefined), the Percent Effect was -2.61%. Then `CS(=O)(=O)N[C@H]1CN(C(=O)c2cscn2)[C@@H]2CCCO[C@H]12`, with 1.91%; and `CC(C)CC(=O)N1C[C@H]2CCCN(S(=O)(=O)c3ccc(Cl)s3)[C@H]2C1`, with -3.18%. On to `Cc1cnn(CC2CCCN2Cc2nc(C)c3ccccc3n2)c1` (centres undefined), for which the Percent Effect was 0.13%.

Take `Cc1ccn(-c2ccc(N3CCCN(Cc4ccccc4)CC3)nn2)n1`: the Percent Effect is 119%. Then `COc1cccc(F)c1CN1CCC(c2nccc(C)n2)C1` (centres undefined), with -3.03%; and `NC(=O)c1nc(CN2CCOC(C(F)(F)F)C2)no1` (centres undefined), with -0.819%.

In the case of `CCc1nc(CN(C)C2CCCN(c3cccnn3)C2)no1` (centres undefined), the Percent Effect was 10.3%. Under `CCS(=O)(=O)NCCCNCc1c(C)nn(C)c1N(C)C` stands 51.9%; under `CCn1cc(S(=O)(=O)NC(CO)Cc2c[nH]c3ccccc23)cn1` (centres undefined), -4.44%; under `CCc1cnc(N2C[C@H]3C[C@H](C(=O)NC4CCC4)[C@@H](C2)O3)nc1`, -1.02%. Regarding `Cc1oncc1C(=O)N1C[C@H]2CCCC(N(C)Cc3cccs3)[C@H]2C1` (some centres undefined), the Percent Effect was 0.971%. Then `COc1cc(Cl)ccc1C(=O)NCc1nncn1C`, with -10.5%; and `O=C(NCc1ccco1)[C@@H]1CCO[C@@H]2CCN(c3ncccn3)C[C@@H]21`, with 3.59%.

Take `CC(c1nc(C2CC2)no1)N1CCN(c2ccc(C#N)cn2)CC1` (centres undefined): the Percent Effect was 0.106%. Turning to `CN(C)c1ncccc1CNC(=O)N1CCCC1c1ccsc1` (centres undefined), the Percent Effect is -2.64%. Then `CCn1cnnc1C1CCN(C(=O)c2cc3c(s2)CCCC3)CC1`, with -7.73%; and `Cc1cnn(CC2CCCN2Cc2nnc(C)o2)c1` (centres undefined), with -10.6%; and `Cc1ccc(N2C[C@H](C(=O)N3CCOCC3)[C@@H]3CCO[C@@H]3C2)nn1`, with -1.89%.

For `CCCc1nnc(NC(=O)NC(C)Cn2cccn2)s1` (centres undefined), the Percent Effect was -6.24%. Turning to `Cc1ccc(CNCc2nnc3n2CC(C(F)(F)F)CC3)o1` (centres undefined), the Percent Effect worked out at -0.327%. On to `Cn1ccnc1C(=O)N1C[C@@H]2CCN(c3cnccn3)C[C@@H]2C1`, for which the Percent Effect is 2.7%. Then `CN(C)C(=O)c1cncnc1-c1ccc(CNC(=O)C2CC2)cc1`, with 1.32%. Under `Cc1ncsc1C(=O)NC1CCN(CCC#N)CC1` stands 57.5%; under `C=C(C)CN(CC)C(=O)c1cc(F)ccc1N1CCN(C)CC1`, 1.96%; under `O=C1N(CCO)CCCC12CCN(Cc1noc(C3CCCC3)n1)C2` (centres undefined), 7.84%. As to `N#Cc1ccsc1N1CCC(Sc2ccncc2)C1=O` (centres undefined), the Percent Effect is 4.7%.

As to `CC(C)c1nc(CN2CCC(c3ccnn3CCO)CC2)no1`, the Percent Effect was 61.5%. Then `Cc1ncsc1C(=O)N(Cc1ccccn1)C1CC1`, with 75.1%; and `CCc1nnc2n1CCN(Cc1csc(-c3ncccn3)n1)C2`, with 1.94%.

For `CC(C)N1[C@@H](C(=O)NCCN(C)C)C[C@H]2CN(c3ncccn3)C[C@H]21`, the Percent Effect amounted to 5.77%.

Regarding `CN(Cc1nnc2n1CCC2)C(=O)c1ccc2c(c1)OCO2`, the Percent Effect was -1.84%. Under `Cc1c(Cl)c(C(=O)NC(C)CN2CCOCC2)nn1C` (centres undefined) stands -1.4%; under `COc1ccc(CN2C[C@@H]3CN(S(=O)(=O)C4CC4)C[C@@H]3C2=O)cc1`, 2.34%. In the case of `CCNC(=O)N(C)C(c1cccc(F)c1)c1ccccn1` (centres undefined), the Percent Effect is 2.8%. As for `O=C(c1ccccn1)N1C[C@@H]2CC[C@H](C1)N(C(=O)CCN1CCCC1)C2`, the Percent Effect worked out at 4.71%.

`COCC1CC2(CCN(C(=O)c3ccc(OC)c(Cl)c3)CC2)CO1` (centres undefined): the Percent Effect was found to be -1.65%. Then `c1cncc(OCc2noc3c2CN(Cc2ccsc2)CC3)c1`, with -0.692%; and `Cc1nn(C)c(N2CCOCC2)c1CN[C@@H]1c2ccccc2C[C@@H]1O`, with -6.65%.

For the compound `COCC1CC2(CCN(C(=O)c3cccc(C)c3)CC2)CO1` (centres undefined), the Percent Effect was determined as -6.95%. With `c1cnnc(NCC2CN(CCn3cccn3)CCO2)c1` (centres undefined), the Percent Effect was found to be -1.42%. Then `CC(C)C(NC(=O)C1CCCC1)c1cc(O)nc(-c2cccnc2)n1` (centres undefined), with 65.2%; and `CC(C)c1noc(CN2CCC(c3ccnn3CCO)CC2)n1`, with -1.43%; and `c1ccc(-c2noc(CNC3CCCN(c4cccnn4)C3)n2)nc1` (centres undefined), with 1.43%. Turning to `COc1ccccc1CN1CCC(c2nccc(C)n2)C1` (centres undefined), the Percent Effect worked out at 22%. Under `CCOc1ccc2ccccc2c1CNCC1CCS(=O)(=O)C1` (centres undefined) stands -4.67%; under `Fc1cccc(-c2nc(CN3CCCC3Cn3cncn3)co2)c1` (centres undefined), 10.9%; under `CC[S+](CC)[c-]1c(=O)[nH]c(=O)n(Cc2ccc(F)cc2)c1=O`, -5.58%.

In the case of `COc1ccc(CN2C[C@H]3CN(c4cncnc4)C(=O)[C@H]3C2)cc1`, the Percent Effect amounted to 0.241%.

On to `Cc1ccc(CN(C)C(=O)CN2CCCC(Cn3cncn3)C2)cc1` (centres undefined), for which the Percent Effect was 11.8%. Under `Cc1nnc(NC(=O)CN(C)C2CCCN(c3cccnn3)C2)s1` (centres undefined) stands -2.71%; under `COc1cccc(OC)c1CNC(Cc1ccsc1)c1ccc(C)cn1` (centres undefined), -1.02%; under `Cn1nc(C#N)c2c1CN(C(=O)c1cccnc1)CCC2`, 11.1%. On to `O=C(O)CCCC(=O)N1CCC(c2noc3cc(F)ccc23)CC1`, for which the Percent Effect is 1.46%. As to `Cc1nn(C)c(N(C)C)c1CNCCCN(C)S(C)(=O)=O`, the Percent Effect turned out to be -0.817%. Under `CCNC(=O)N1C[C@@H]2OCC(=O)N(CC3CC3)[C@@H]2C1` stands -1.91%; under `CN(CC(=O)Nc1ccncc1)C1CCCN(c2cccnn2)C1` (centres undefined), -2.13%; under `CC(C)Cc1noc(CN2CCN(c3nccs3)CC2)n1`, -1.84%. Under `Cc1noc(C)c1CN(Cc1cccs1)C1CCS(=O)(=O)C1` (centres undefined) stands 59.4%; under `O=C(COc1ccc(Cl)cc1)N1CCOCC1c1ncon1` (centres undefined), 3.96%. For the compound `Fc1ccccc1CO[C@@H]1C[C@H]2CN(c3ncccn3)CCN2C1`, the Percent Effect is -4.64%.

As for `Cn1cnnc1C1CCN(C(=O)CCOc2ccc(Cl)cc2)CC1`, the Percent Effect is 64.2%. Under `Cc1ncsc1C(=O)NC1CCN(CCC(N)=O)CC1` stands 0.56%; under `O=C1CO[C@H]2CN(Cc3ccc4c(c3)OCO4)C[C@H]2N1`, -0.835%; under `CN(C)c1ncccc1CNC(=O)N1CCCC1CN1CCCC1` (centres undefined), 67.8%.

In the case of `Cc1cc(NC(=O)CN2CCc3cncnc3C2)no1`, the Percent Effect is 69%.

As to `CCc1noc(CN2CCN(c3nccs3)CC2)n1`, the Percent Effect was 71.8%. Regarding `O=C(NS(=O)(=O)c1cccnc1)C1CC(c2ccccc2)=NO1` (centres undefined), the Percent Effect is 54.1%. Then `C=C1C(C)(C)[C@H]2CC[C@]1(C(=O)N1CCC(n3cc(CCO)nn3)CC1)C2`, with 1.01%; and `Cc1cc(CN2CCN(C(=O)NCc3ccoc3)CC2)no1`, with -3.89%; and `COc1c(CNC2CCN(c3ccccn3)CC2)c(C(C)C)nn1C`, with 1.1%. Then `Fc1cccc(-c2nc(CN3CCCC3Cn3cccn3)co2)c1` (centres undefined), with 74.9%; and `CC(C)(C)c1nc(CN(Cc2cccs2)C2CCS(=O)(=O)C2)no1` (centres undefined), with -0.877%. Regarding `COc1cccc(F)c1CN1CCC(c2nc(C)cc(C)n2)C1` (centres undefined), the Percent Effect was 70.2%.

On to `CCN(CC1CCOC1)C(=O)c1ccc(N2CCOCC2)c(F)c1` (centres undefined), for which the Percent Effect was 18.7%. As for `COCC1CC2(CCN(C(=O)c3ccc(F)c(Cl)c3)CC2)CO1` (centres undefined), the Percent Effect turned out to be 54.8%. Consider `COc1ccc(CN2C[C@@H]3OCCN(CC4CCCO4)[C@@H]3C2)cc1` (some centres undefined), for which the Percent Effect was 4.27%. Then `Cc1ccc(CS(=O)(=O)CC(=O)NCCCOC(C)C)cc1`, with -5.37%.
